Assay outcomes: PubChem BioAssay, Broad Institute
Not all results are given here.
aSyn 5UTR act – Activators via SNCA 5'UTR binding, MLPCN. alpha-synuclein 5'UTR reporter, activators screen. activity score, % (tested at 7.5 µM), hits read low. hit rate 7.1% among 300,000. AID 1814, 2009; in the data active = activity score below about -60%
A number is an active result; i = inactive.

SMILES	aSyn 5UTR act
CNC(=O)/C(C#N)=C/c1ccc(-c2ccc(Cl)cc2)o1	-125.0
O=[N+]([O-])c1ccccc1N/N=C/c1c[nH]c2ccccc12	-105.5
COc1ccc(/C=C2\C(=O)NCC(=O)N2Cc2ccccc2)cc1	-62
COc1ccccc1NC(=S)NNC(=O)c1ccccc1	-101
COC(=O)c1sc(NC(=O)COc2ccccc2C)nc1C	-90
CCC(=NCCc1c(C)[nH]c2ccc(C)cc12)C1=C(O)CC(c2ccccc2)CC1=O (stereo unspecified)	i
CCCCOc1ccc(N2C(=O)CC(N(O)c3ccccc3)C2=O)cc1 (stereo unspecified)	-85
O=C(Nc1ccc2c(c1)OCO2)Oc1ccccc1	-106
COc1ccccc1NC(=O)C(C/C=C(\C)Cl)C(C)=O (stereo unspecified)	-73
O=[N+]([O-])c1cc2c(c(CSc3ncccn3)c1)OCOC2	-63
CC(C)(C)c1cc(NC(=O)c2cccs2)no1	-77
COc1cnc(-c2ccccn2)nc1Oc1ccc(F)cc1F	-118
COc1ccc(NC(=O)/C=C/c2cccc(Br)c2)cn1	-190
CCNc1oc(/C=C/c2ccc(OCC)cc2)nc1C#N	-188
COc1cccc(Nc2nc3ccccc3n3nnnc23)c1	-64.5
CCC(=O)C1CCCN(C(=O)c2ccc3nc(-c4cccc(OC)c4)oc3c2)C1 (stereo unspecified)	-85
CCOc1ccc(-c2cc(C(=O)N3CCN(c4ccccn4)CC3)c3ccccc3n2)cc1	-67.9
O=C(CCl)Nc1cccc2ncccc12	-95
Cc1ccccc1C(=O)Oc1ccc2ccc(O)cc2c1	-162.2
CC(C)(C)C1CCc2sc(-c3nnc(CCl)o3)cc2C1 (stereo unspecified)	-64
COc1ccc2c(=O)c(-c3ccccc3)coc2c1	-64.8
CC[C@@H](C(=O)[C@@H](C)[C@@H](O)[C@H](C)CCc1ccc(C)c(O)c1C(=O)O)[C@H]1O[C@](CC)([C@H]2CC[C@](O)(CC)[C@H](C)O2)C[C@@H]1C	i
Cc1cc(/C=C2\SC(=S)N(Cc3ccco3)C2=O)c(C)n1-c1cccnc1	-181
Cc1cccc(NC(=O)c2ccc(NCCO)c([N+](=O)[O-])c2)n1	-94.8
Cn1cc(Cl)c(C(=O)Nc2nccs2)n1	-72
SMILES	aSyn 5UTR act
COc1cc(NC(=O)COc2ccccc2C)ccc1NC(=O)c1ccco1	-68
COc1ccc(-c2noc(-c3ccoc3C)n2)cc1	-142.9
O=C(CCc1ccccc1)Nc1ccc2c(c1)OCCO2	-102.2
O=C(Nc1ccc(Cl)cc1)Nc1ccc2c(c1)OCO2	-133.9
O=C(/C=C/c1cccc(Br)c1)c1ccc2c(c1)OCO2	-72
COc1cc(-c2ccccc2)nc(N)n1	-117.0
COc1ccc(Cc2nc3ccc(C(=O)N(C)CCn4ccnc4)cc3o2)cc1OC	-78
Cc1ccc(-c2noc(CN3CCCCC3)n2)cc1	-126
C=CCn1c(N)c(C(=O)Nc2ccc(C)cc2)sc1=S	-148.8
CCSc1nnc(NC(=O)C(C)(C)C)s1	-107
CCN1CCN(/C=N/c2nc3c(s2)CCCC3)CC1	i
O=C(N/N=C/c1ccccc1F)NC12CC3CC(CC(C3)C1)C2	-114.8
Clc1ccc2nc3c4ccccc4cnn3c2c1	-160
COc1cc(/C=N/NS(=O)(=O)c2ccc(C)cc2)ccc1OCc1cccc(C(=O)O)c1	i
O=C(NC1CCCCC1)c1ccc(-c2ccccc2[N+](=O)[O-])o1	-83.3
O=C(Nc1cc2ccccc2oc1=O)c1ccccc1	i
CN1CCN(c2ccc(NC(=O)c3ccccc3Br)cc2)CC1	-120
C/C(=N\NC(=O)c1cc(C2CC2)nc2ccccc12)c1ccc(O)cc1O	i
O=C(Nc1cccnc1Cl)c1cc(-c2ccc(F)cc2)on1	-74.4
CCc1sc(C(=O)Nc2ncccc2C)cc1C	-66.6
Cn1/c(=N\NC(=O)c2ccccc2Cl)sc2ccccc21	-89
Cc1nc(S(=O)(=O)NC2CCCCC2)c(C#N)c(C)c1Cl	-90.6
COc1ccccc1OCc1nc2ccccc2[nH]1	-69.6
Cc1cccc(NC(=O)c2ccc(C(=O)c3ccccc3)cc2)n1	-102.4
Cc1cc(C)nc(Nc2n[nH]c(-c3ccc(N)cc3)n2)n1	-140
SMILES	aSyn 5UTR act
CCOc1ccc2c(c1)c(N=Nc1cccc(C(=O)O)c1)c(O)n2C	-179.4
Cc1ccccc1NC(=O)CSc1nnc(-c2ccccn2)o1	-77
COc1cccc2cc(C(=O)OCC(=O)NCc3ccc4c(c3)OCO4)c(=O)oc12	-92
CCCc1ccc2oc(C(=O)N3CCCC3)c(C)c2c1	-179
O=C(CSCC(=O)N1CCCCC1)Nc1nc(-c2ccc(Cl)s2)cs1	-118
COC(=O)c1ccccc1NC(=O)CSc1nnc(-c2ccc(C)cc2)o1	-130
COc1ccc2cc(C#N)c(SCC(=O)NNC(=O)Cc3ccccc3)nc2c1	-78
N#Cc1ccc(-c2cccnc2)nc1SCC(=O)c1ccccc1	-115.6
Cc1[nH]c2ccccc2c1/C=N/Nc1cccc(C(=O)O)c1	-101.2
O=C(Nc1nnc(-c2ccc(Cl)s2)o1)C1CCCCC1	-62.6
O=S(=O)(Nc1ccc(-c2nc3cccnc3s2)cc1)c1ccc(Cl)s1	-121
Cc1ccc(-n2c(C)csc2=N)cc1	-175
CCCn1c(-c2cccc([N+](=O)[O-])c2)nc2c1c(=O)[nH]c(=O)n2Cc1ccccc1	i
CC(=O)c1c(C)[nH]c(C(=O)OCc2ccccc2F)c1C	-100.7
O=C(Nc1ccccc1)OCc1cc(-c2ccccc2Cl)on1	-160
COC(=O)c1c(-c2ccccc2)csc1NC1=NS(=O)(=O)c2ccccc21	-121
CC(=Nc1cccc(O)c1)c1sc2ccccc2c1O	-236
CCOC(=O)c1ccc(NC(=S)NC(=O)c2nn(CC)cc2Br)cc1	-66
Cc1cc(Cl)ccc1OCCCC(=O)N1CCOCC1	-94.8
COc1ccc(CN2CCN(c3nc4ccccc4s3)CC2)cc1	-69.4
Cc1cccc(NC(=O)Nc2ccc([N+](=O)[O-])cc2)n1	-97
COc1ccc(/C=C2\SC(=O)N(CCNC(=O)CCS(=O)(=O)c3ccc(C)cc3)C2=O)cc1	-64.1
Cc1ccc2nc(C)/c(=N\O)c(C)nc2c1	-239
CC(=O)c1ccc(NC(=O)c2ccc3snnc3c2)cc1	-119
O=[N+]([O-])c1ccccc1/C=N/Nc1nccnc1Cl	-184
SMILES	aSyn 5UTR act
COCC(=O)Nc1nnc(-c2cccs2)s1	-70
COc1ccc(-c2nnc3c4ccccc4c(C)nn23)cc1	-206
C(=C\n1nnc2ccccc21)/c1ccc[nH]1	-72.3
O=C(Nc1ccc2c(c1)OCO2)c1ccc(Cl)s1	-194.4
Cc1ccc(NC(=O)c2cn(-c3cccc(C)n3)cn2)cc1	-212
COc1ccccc1-c1nnc(NC(=O)C2=COCCO2)o1	-74.6
Clc1ccc(-c2nc(Cc3ccccc3)no2)cc1	-141.0
O=C(COc1ccccc1)Nc1nc2c(s1)CCCC2	-88
O=[N+]([O-])c1ccccc1/C=C/C=N/N1CCCCC1	-205
c1ccc(-c2csc(Nc3ncccn3)n2)cc1	-65.6
CSc1cccc(NC(=S)N2CCC(c3ccccc3)C2)c1 (stereo unspecified)	-76
Cc1nc(-c2ccc(NC(=O)Cc3ccccc3)cc2)cs1	-163.8
COC1=C(Nc2ccc(OC)cc2)C(=O)c2ccccc2C1=O	-161.5
O=C(NN=C1c2ccccc2-c2ccccc21)c1ccccn1	-134
Cn1c(-c2ccc3c(c2)OCO3)cnc1NCc1ccccc1Cl	-95
CCC(=O)Nc1nnc(-c2cccs2)s1	-68
COc1ccc(-c2csc(-c3cccs3)n2)c(OC)c1	-125.9
CCc1ccc(C(=O)NNc2ccccc2F)cc1	-83.4
Oc1ccc(CNc2ccc(F)cc2)c2cccnc12	i
